Drawing on PubChem BioAssay (NCATS), this text covers Potency and outcome for twelve compounds.

Test [1] is described as follows: P-glycoprotein substrates identified in KB-8-5-11 adenocarcinoma cell line, qHTS therapeutic library screen (AID 1346987). Note: nearly all actives have a fitted effect of over 65% in size. Note: potency is the fitted concentration of half-maximal effect. Summed up: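 P-gp-mediated resistance screen: KB-8-5-11 cells treated 72 h with compounds in dose-response. CellTiter-Glo viability.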
Test [2] is described as follows: NS1 protein of Zika virus - qHTS assay to identify small molecule inhibitors in human HEK 293 cells (AID 1347053). Note: series mostly up to about 46 µM; nearly all actives have a fitted effect of over 55% in size. Summed up: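 HEK 293 cells, seeded 20 h at 37 C, were pretreated with compound 1 h, then infected with ZIKV MR766 (MOI = 0.5) for 24 h. NS1 was read by TR-FRET with two anti-NS1 antibodies, normalized to uninfected and infected wells.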
Background: qHTS replaces the single test concentration by a dilution series.

A short description of test [3]: qHTS of pediatric cancer cell lines to identify multiple opportunities for drug repurposing: Primary screen for TC32 cells (AID 1347089). Note: nearly all actives have a fitted effect of over 60% in size. Summed up:
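Luminescent ATP read-out (CellTiter-Glo) of metabolically active TC32 cells after 48 h exposure. Concentration-response curves came from 11-point (MIPE, 0.78 nM–46 µM) or 8-point (NPC, 0.59 nM–46 µM) primary titrations; follow-up used 11 points.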

Test [4] is described as follows: qHTS of pediatric cancer cell lines to identify multiple opportunities for drug repurposing: Primary screen for SJ-GBM2 cells (AID 1347091). The procedure, abridged: (§1)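 Cell viability, CellTiter-Glo luminescence; 500-1,000 cells/well, 8- or 11-point titration, 48 h compound exposure at 37 degrees C, 5% CO2. Controls: DMSO neutral, bortezomib 2.3 µM final as positive.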

The nature of test [5]: qHTS of pediatric cancer cell lines to identify multiple opportunities for drug repurposing: Primary screen for A673 cells (AID 1347092). Note: nearly all actives have a fitted effect of over 45% in size. The procedure, abridged: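 Cell viability of A673 measured by CellTiter-Glo ATP luminescence after 48 hours compound exposure. Dilution series spanned 0.78 nM to 46 µM (MIPE, 11-point) or 0.59 nM to 46 µM (NPC, 8-point); bortezomib 2.3 uM positive control.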

Test [6] can be described thus: qHTS of pediatric cancer cell lines to identify multiple opportunities for drug repurposing: Primary screen for BT-37 cells (AID 1347094). Note: series mostly up to about 57 µM. Summed up:
(§2)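 Primary screen of approved and investigational compounds on cells in growth media at 37 degrees C, 5% CO2. MIPE set at 11-point and NPC set at 8-point dilutions; viability scored by ATP-based luminescence at 48 hours.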

The nature of test [7]: qHTS of pediatric cancer cell lines to identify multiple opportunities for drug repurposing: Primary screen for NB-EBc1 cells (AID 1347095). Note: potency is the fitted concentration of half-maximal effect. The procedure, abridged: as §2
The nature of test [8]: qHTS of pediatric cancer cell lines to identify multiple opportunities for drug repurposing: Primary screen for U-2 OS cells (AID 1347096). Note: nearly all actives have a fitted effect of over 50% in size. Summed up:
(§3)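 Cells (500-1,000/well) rested 5 h, then received compounds for 48 h; metabolically active cells were measured by CellTiter-Glo luminescence. Final concentrations spanned up to 46 µM (MIPE, 11-point) or 0.59 nM-46 µM (NPC, 8-point) in primary screens, 11-point in follow-ups.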

Test [9] can be described thus: qHTS of pediatric cancer cell lines to identify multiple opportunities for drug repurposing: Primary screen for Saos-2 cells (AID 1347097). Note: nearly all actives have a fitted effect of over 40% in size. Note: potency is the fitted concentration of half-maximal effect. Summed up: as §2
Test [10] in a line: qHTS of pediatric cancer cell lines to identify multiple opportunities for drug repurposing: Primary screen for SK-N-SH cells (AID 1347098). Note: nearly all actives have a fitted effect of over 65% in size. Summed up: as §3
Test [11] in a line: qHTS of pediatric cancer cell lines to identify multiple opportunities for drug repurposing: Primary screen for NB1643 cells (AID 1347099). Note: nearly all actives have a fitted effect of over 50% in size. Note: potency is the fitted concentration of half-maximal effect. The procedure, abridged:
as §2

A short description of test [12]: qHTS of pediatric cancer cell lines to identify multiple opportunities for drug repurposing: Primary screen for LAN-5 cells (AID 1347100). Summed up:
as §3

Test [13] is described as follows: qHTS of pediatric cancer cell lines to identify multiple opportunities for drug repurposing: Primary screen for DAOY cells (AID 1347090). Note: series mostly up to about 46 µM; nearly all actives have a fitted effect of over 55% in size. Summed up:
as §1

Test [14] can be described thus: qHTS of pediatric cancer cell lines to identify multiple opportunities for drug repurposing: Primary screen for SK-N-MC cells (AID 1347093). Note: series mostly up to about 46 µM. Summed up: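 Metabolically active cells were quantified by ATP-dependent luminescence (CellTiter-Glo, 15 min at room temperature) following 48 h treatment. Cells had been plated at 500-1,000 per well and settled for 5 h beforehand.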

The nature of test [15]: Natriuretic polypeptide receptor (hNpr1) antagonism - Pilot counterscreen GloSensor control cell line (AID 1347045; calls by dose curve; note: series mostly up to about 38 µM). The procedure, abridged:
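This counterscreen uses HEK293 cells expressing the GIP/pGS-40F cGMP biosensor. Compound-treated cells are challenged with 50 uM sodium nitroprusside, and the luciferase signal is compared before and after stimulation.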

In test [16] the target is Atrial natriuretic peptide receptor 1 (Homo sapiens) (UniProt P16066). Briefly: Natriuretic polypeptide receptor (hNpr1) antagonism - Pilot screen (AID 1347049; calls by dose curve;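 note: agonist-evoked cGMP luminescence read 20 min after hNppA addition; series mostly up to about 58 µM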). The procedure, abridged:
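Readout is cGMP-driven firefly luciferase luminescence in HEK293 cells carrying hNpr1 and a PDE5-domain GloSensor, read before and 20 min after 0.1 nM hNppA stimulation. Cells had 2% substrate reagent for 2 h and test compound for 30 min.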

The target in test [17] is Atrial natriuretic peptide receptor 2 (Homo sapiens) (UniProt P20594). Briefly: Natriuretic polypeptide receptor (hNpr2) antagonism - Pilot subtype selectivity assay (AID 1347050; calls by dose curve). Summed up:
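Pilot selectivity screen against hNpr2: HEK293 cGMP-sensor cells are treated with LOPAC1280 compounds, then with hNppC peptide at 1 nM final. The cGMP-driven luminescence change over 20 min at room temperature is the read-out.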

In test [18] the target is T1, Tyrosine-protein phosphatase non-receptor type substrate 1 (Homo sapiens) + Leukocyte surface antigen CD47 (Homo sapiens) (UniProt P78324+Q08722). Description: CD47-SIRPalpha protein protein interaction - LANCE assay qHTS validation (AID 1347057; active = well fitted curve in the direction sought with a large enough effect in the signal ratio, with a control signal flat, not every such curve was filed as active; the % refers to the signal ratio; note: series mostly up to about 38 µM). The procedure, abridged:
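First, His-tagged CD47 and Eu-labelled anti-His antibody met the compound for 30 min; next, site-specifically biotinylated SIRPalpha was added for 30 min; finally streptavidin-APC was added before reading the TR-FRET ratio.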
On the technique in general: Time-resolved FRET reads energy transfer from a long-lived donor to a nearby acceptor.

Test [19] deals with T1, Tyrosine-protein phosphatase non-receptor type substrate 1 (Homo sapiens) + Leukocyte surface antigen CD47 (Homo sapiens). Description: CD47-SIRPalpha protein protein interaction - Alpha assay qHTS validation (AID 1347059).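 Note: bead proximity luminescence from CD47 binding SIRPalpha after compound preincubation with SIRPalpha.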 Summed up: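 Binding is measured by AlphaScreen proximity: Ni-NTA acceptor beads capture His-CD47, streptavidin donor beads capture biotin-SIRPalpha. Each of three additions (SIRPalpha with compound, CD47, beads) incubates 30 min at room temperature protected from light.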

Test [20] has as its target Parathyroid hormone/parathyroid hormone-related peptide receptor (Homo sapiens) (UniProt Q03431). Briefly: qHTS for PTHR1 Agonists: Optimization Screen against the NCGC LOPAC library (AID 1347079).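 Note: GloSensor cAMP luminescence in HEK-293 GP2 cells expressing human PTHR1 with IBMX.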 The procedure, abridged: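 Compounds were tested across a qHTS titration. PTHR1-expressing GP2 cells report cAMP rises via GloSensor luminescence after 1 hr compound exposure at 37C with IBMX present.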

The structures appear in SMILES notation. Results filed as inconclusive are left out. Where a structure was tested more than once in an assay, its records may differ in their call. Calls of active or inactive are those of the source. Unless noted, calls come from the whole dose curve; as a rule, active = well fitted curve in the direction sought with a large enough effect; inconclusive = small, poorly fitted or top-dose-only effect, or another doubt; inactive = no such curve, though single readings can be large; an effect the other way counts as inactive or inconclusive.

T1 sequence (P78324 whole entry, looked up): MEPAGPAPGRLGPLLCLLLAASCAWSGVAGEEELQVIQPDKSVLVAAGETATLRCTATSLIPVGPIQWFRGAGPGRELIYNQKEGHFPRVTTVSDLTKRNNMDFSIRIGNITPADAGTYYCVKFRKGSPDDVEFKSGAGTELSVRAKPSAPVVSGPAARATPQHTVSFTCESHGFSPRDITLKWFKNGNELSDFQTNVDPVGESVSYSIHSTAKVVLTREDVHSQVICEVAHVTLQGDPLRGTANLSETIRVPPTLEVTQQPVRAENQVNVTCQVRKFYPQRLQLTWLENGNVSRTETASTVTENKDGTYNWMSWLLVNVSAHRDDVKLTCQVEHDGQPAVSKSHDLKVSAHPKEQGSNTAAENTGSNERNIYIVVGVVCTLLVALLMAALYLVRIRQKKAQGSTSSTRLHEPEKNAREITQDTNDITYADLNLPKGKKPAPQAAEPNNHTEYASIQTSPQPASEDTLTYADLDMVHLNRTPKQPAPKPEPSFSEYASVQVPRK
T1 sequence (Q08722 whole entry, looked up): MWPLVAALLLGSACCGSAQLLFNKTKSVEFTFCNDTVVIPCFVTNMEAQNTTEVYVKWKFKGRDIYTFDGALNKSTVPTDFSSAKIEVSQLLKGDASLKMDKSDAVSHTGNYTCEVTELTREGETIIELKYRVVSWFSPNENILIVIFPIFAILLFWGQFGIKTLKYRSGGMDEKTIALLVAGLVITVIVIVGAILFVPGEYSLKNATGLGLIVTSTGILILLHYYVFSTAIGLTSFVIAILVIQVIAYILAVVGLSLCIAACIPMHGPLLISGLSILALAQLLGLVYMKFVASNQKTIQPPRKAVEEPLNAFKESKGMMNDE
Parathyroid hormone/parathyroid hormone-related peptide receptor (Homo sapiens), sequence (Q03431 whole entry, looked up): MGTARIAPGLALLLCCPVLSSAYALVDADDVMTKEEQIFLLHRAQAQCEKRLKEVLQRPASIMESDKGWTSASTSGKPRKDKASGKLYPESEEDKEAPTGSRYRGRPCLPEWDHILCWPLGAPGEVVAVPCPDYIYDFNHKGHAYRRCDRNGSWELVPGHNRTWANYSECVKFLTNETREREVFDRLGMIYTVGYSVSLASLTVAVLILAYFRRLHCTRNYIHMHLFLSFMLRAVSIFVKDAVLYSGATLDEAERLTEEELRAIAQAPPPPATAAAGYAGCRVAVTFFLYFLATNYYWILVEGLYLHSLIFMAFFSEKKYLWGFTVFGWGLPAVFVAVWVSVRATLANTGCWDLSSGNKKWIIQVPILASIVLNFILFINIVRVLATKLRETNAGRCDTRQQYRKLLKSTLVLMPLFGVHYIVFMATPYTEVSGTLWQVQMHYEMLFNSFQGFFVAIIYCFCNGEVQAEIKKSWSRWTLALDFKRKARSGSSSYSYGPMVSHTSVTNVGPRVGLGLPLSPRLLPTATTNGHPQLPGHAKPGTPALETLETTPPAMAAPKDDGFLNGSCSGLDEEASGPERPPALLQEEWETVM
Atrial natriuretic peptide receptor 1 (Homo sapiens), sequence (P16066 whole entry, looked up): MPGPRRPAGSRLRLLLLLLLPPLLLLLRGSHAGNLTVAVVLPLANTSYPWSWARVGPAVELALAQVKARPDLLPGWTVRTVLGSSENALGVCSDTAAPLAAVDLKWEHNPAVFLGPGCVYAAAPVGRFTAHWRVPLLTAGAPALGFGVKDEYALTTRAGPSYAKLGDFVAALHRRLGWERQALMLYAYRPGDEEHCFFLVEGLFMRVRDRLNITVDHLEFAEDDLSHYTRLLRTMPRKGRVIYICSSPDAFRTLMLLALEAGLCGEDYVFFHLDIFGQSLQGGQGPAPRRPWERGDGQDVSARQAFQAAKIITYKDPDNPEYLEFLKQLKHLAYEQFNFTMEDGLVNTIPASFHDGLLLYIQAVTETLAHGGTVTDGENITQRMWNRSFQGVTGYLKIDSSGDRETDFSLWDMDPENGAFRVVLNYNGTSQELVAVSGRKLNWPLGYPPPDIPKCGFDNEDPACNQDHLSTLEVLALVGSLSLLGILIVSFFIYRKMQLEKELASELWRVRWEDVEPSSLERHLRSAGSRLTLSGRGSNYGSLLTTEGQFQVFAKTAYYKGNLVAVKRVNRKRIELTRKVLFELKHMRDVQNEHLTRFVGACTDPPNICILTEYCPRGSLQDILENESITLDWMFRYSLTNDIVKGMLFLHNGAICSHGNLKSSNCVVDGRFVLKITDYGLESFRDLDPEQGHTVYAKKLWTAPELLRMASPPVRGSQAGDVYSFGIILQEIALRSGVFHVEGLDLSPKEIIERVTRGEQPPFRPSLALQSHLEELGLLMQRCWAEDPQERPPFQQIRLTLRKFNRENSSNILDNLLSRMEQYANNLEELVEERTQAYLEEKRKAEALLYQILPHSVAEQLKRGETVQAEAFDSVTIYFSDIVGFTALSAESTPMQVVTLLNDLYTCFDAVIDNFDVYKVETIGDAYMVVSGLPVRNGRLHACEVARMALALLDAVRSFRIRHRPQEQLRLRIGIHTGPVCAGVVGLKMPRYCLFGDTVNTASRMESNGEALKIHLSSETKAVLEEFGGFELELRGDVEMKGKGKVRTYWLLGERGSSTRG
Atrial natriuretic peptide receptor 2 (Homo sapiens), sequence (P20594 whole entry, looked up): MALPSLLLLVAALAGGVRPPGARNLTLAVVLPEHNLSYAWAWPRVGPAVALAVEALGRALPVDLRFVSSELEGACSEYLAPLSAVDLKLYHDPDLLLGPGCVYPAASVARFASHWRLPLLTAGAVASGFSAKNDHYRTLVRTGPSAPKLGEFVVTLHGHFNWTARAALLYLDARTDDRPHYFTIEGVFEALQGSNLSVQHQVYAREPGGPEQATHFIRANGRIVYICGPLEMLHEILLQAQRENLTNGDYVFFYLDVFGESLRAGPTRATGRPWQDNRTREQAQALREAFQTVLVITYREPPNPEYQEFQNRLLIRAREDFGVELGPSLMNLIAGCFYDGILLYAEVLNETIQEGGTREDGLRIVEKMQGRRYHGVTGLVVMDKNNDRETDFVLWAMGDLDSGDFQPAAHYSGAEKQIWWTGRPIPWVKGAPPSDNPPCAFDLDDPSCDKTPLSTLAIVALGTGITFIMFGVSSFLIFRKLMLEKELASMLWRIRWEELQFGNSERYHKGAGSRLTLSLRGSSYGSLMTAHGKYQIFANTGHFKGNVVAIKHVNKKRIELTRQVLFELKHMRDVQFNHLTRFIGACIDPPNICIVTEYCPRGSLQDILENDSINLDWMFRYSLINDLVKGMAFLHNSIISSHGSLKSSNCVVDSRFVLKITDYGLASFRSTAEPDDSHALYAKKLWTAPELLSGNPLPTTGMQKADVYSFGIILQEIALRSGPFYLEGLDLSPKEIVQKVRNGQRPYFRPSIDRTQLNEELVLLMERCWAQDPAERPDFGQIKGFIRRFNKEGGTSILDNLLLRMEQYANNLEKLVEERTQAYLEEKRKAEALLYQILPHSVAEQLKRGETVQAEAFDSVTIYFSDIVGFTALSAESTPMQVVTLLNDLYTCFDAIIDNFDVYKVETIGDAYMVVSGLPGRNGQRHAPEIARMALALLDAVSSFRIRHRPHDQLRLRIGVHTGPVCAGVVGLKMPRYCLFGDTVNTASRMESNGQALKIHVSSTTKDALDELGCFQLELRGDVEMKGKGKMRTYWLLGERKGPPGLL

For the compound `Cc1cc(O)cc2c1O[C@](C)(CCC[C@H](C)CCC[C@H](C)CCCC(C)C)CC2`, the Potency result in test [1], in [2], in test [3], in test [4], in test [5] and in [6] was “inactive” in each case. Moreover, the Potency result in test [7], in [8], in test [9], in test [10], in test [11] and in [12] was “inactive” throughout.

With `CCN(CC)CCSC(=O)C(c1ccccc1)c1ccccc1`, the Potency entry in [1], in test [2], in [3], in test [13], in [8] and in test [9] was “inactive” throughout. In addition, in [10], the Potency result was “inactive”. Also, the Potency in test [7] and in [11] was 23.7 µM (active) in each case.

As to `OCC(O)CN1CCN(c2ccccc2)CC1` (centres undefined), the Potency result in test [1], in test [2], in test [3], in [4], in test [5] and in [14] was “inactive” throughout. Further, the Potency result in test [6], in [7], in test [8], in test [9], in test [10] and in test [11] was “inactive” throughout. Besides, the Potency entry in test [12] is “inactive”.

In the case of `CC12CCC(CC1)C(C)(C)O2`, the Potency result in test [1], in test [2], in test [3], in test [4], in test [5] and in [14] was “inactive” each time. Further, the Potency entry in test [6], in test [7], in test [8], in test [9], in [10] and in [11] was “inactive” each time. The Potency entry in test [12] is “inactive”.

For the compound `Cc1cc(CC(=O)O)n(C)c1C(=O)c1ccc(Cl)cc1`, the Potency entry in [1], in test [2], in test [13], in [4], in test [5] and in test [6] was “inactive” in each case. The Potency result in [7], in test [8], in test [9], in [10], in test [11] and in test [12] was “inactive” throughout.

As to `O=C1c2c(O)cccc2Cc2cccc(O)c21`, the Potency entry in test [1], in test [2], in test [13], in test [4], in [5] and in test [14] was “inactive” each time. Moreover, the Potency entry in [6], in test [7], in [8], in test [9], in test [10] and in [11] was “inactive” throughout. Besides, in [12], the Potency entry was “inactive”.

Consider `NC(=O)NNc1ccccc1`, for which the Potency entry in test [1], in [2], in [13], in test [4], in test [5] and in test [14] was “inactive” in each case. Further, the Potency result in test [6], in test [7], in test [8], in test [9], in [11] and in [12] was “inactive” in each case.

In the case of `Cc1cc(C(C#N)c2ccc(Cl)cc2)c(Cl)cc1NC(=O)c1cc(I)cc(I)c1O` (centres undefined), the Potency was 16.4 µM (active) and inactive in [1]; 26.6 µM (active) in [9]. In addition, the Potency result in test [2] and in [3] was “inactive” throughout.

As to `CCCCC(CC)COC(=O)c1ccccc1O` (centres undefined), the Potency entry in test [1], in test [2], in [13], in test [4], in test [6] and in [7] was “inactive” each time. The Potency entry in test [8], in test [9], in [10], in [11] and in test [12] was “inactive” in each case.

On to `CNCC(O)c1ccc(O)c(O)c1` (centres undefined), for which the outcome in test [15], in [16], in test [18] and in test [19] was inactive. Further, the Potency entry in test [17], in test [2], in [20], in test [3], in test [13] and in [4] was “inactive” in each case. For the same compound, the Potency entry in [7], in test [8], in [11] and in test [12] was “inactive” in each case. For the same compound, in test [9], the Potency is 26.6 µM (active).

Consider `NC(=O)c1ncn([C@@H]2O[C@H](CO)[C@@H](O)[C@H]2O)c1N`, for which the Potency entry in test [1], in [2], in test [13], in test [4], in test [5] and in test [14] was “inactive” throughout. Besides, the Potency entry in test [6], in [7], in test [8], in test [9], in test [11] and in test [12] was “inactive” throughout.

As for `O=C(CCCN1CCN(c2ccccn2)CC1)c1ccc(F)cc1`, the Potency result in test [1], in [2], in [13], in [4], in test [7] and in [10] was “inactive” each time. Moreover, the Potency result in test [11] and in [12] was “inactive” each time.
